From PubChem BioAssay AID1259343 (VanderVen Lab, College of Veterinary Medicine, Cornell …, 2017)
The whole screen tested about 6,200 compounds, of which about 2,900 (47%) were called active. The set was probably picked from earlier hits. Some of the results follow. Unmarked numbers belong to inactive results. Rule as the data show it: active = inhibition above about 50%; inactive = the rest.

experiment: Mycobacterium tuberculosis growth inhibition, primary screen (AID 1259343); settings: inhibition: at 10 µM, active compounds read high; outcome: 10 uM

Row | SMILES | inhibition
1 | O=C1c2sc3nnc(-c4ccccc4)c(=O)n3c2C(=O)N1c1cccc(Cl)c1Cl | 90.4% (active)
2 | S=c1ccss1 | 101% (active)
3 | CSCCC(=O)N1CCCC(C(=O)Nc2ccc(-c3cccc(F)c3)cc2)C1 (stereo unspecified) | 36.2%
4 | OC(CN1CCCCCC1)CN1c2ccccc2Sc2ccccc21 (stereo unspecified) | 40.6%
5 | O=C1CCCCC1Sc1nn(-c2ccc(F)cc2)c(=S)s1 (stereo unspecified) | 70.1% (active)
6 | Clc1ccc(C2CCCN(Cc3nc(-c4ccccn4)no3)C2)cc1 (stereo unspecified) | 73% (active)
7 | CCOC(=O)c1c(CC(C)C)csc1NC=C(C#N)C#N | 100% (active)
8 | O=C(CCc1nc(-c2ccncc2)no1)Nc1ccc(Oc2ccccc2)cc1 | 95.7% (active)
9 | Cc1cccc(C(=O)N2N=C(c3ccccc3)CC2(O)C(F)(F)F)c1O (stereo unspecified) | 49.1%
10 | COc1ccc(Nc2nc3c(C)cccn3c(=O)c2/C=N\Nc2ccccc2)cc1 | 88.8% (active)
11 | CC(C)(C)C1CCC(=NNc2ccc([N+](=O)[O-])cc2)CC1 (stereo unspecified) | -18.8%
12 | COc1cc(/C=C/C(=O)Nc2cc(C)nn2-c2nc(C)c(C)c(=O)[nH]2)cc(OC)c1OC | 99.5% (active)
13 | CCn1cnnc1CCNS(=O)(=O)NCc1ccccc1 | -1.72%
14 | COc1cc(OC)nc(Nc2nc(C(N)Cc3ccc(F)cc3)cs2)n1 (stereo unspecified) | 71.1% (active)
15 | COCC1(NC(=O)Nc2nc(-c3ccccc3)ns2)CCCC1 | 5.18%
16 | Cc1cccc(C2Oc3ccccc3C3CC(c4ccc5c(c4)OCCO5)=NN32)c1 (stereo unspecified) | -14.9%
17 | COc1ccc(OCCCCOc2ccccc2F)cc1 | 57.2% (active)
18 | CC(=O)O[C@H]1C[C@@]2(C)[C@@H](C[C@@H](O)[C@H]3[C@@]4(C)CC[C@@H](O)[C@@H](C)C4CC[C@@]32C)/C1=C(\CCC=C(C)C)C(=O)O (stereo partly specified) | 69.4% (active)
19 | CCCCN(C(=O)c1nc2nccc(C)n2n1)c1ccccc1 | -8.51%
20 | CC(Sc1n[nH]c(-c2ccc(Cl)cc2)n1)C(=O)NCc1ccco1 (stereo unspecified) | 42%
21 | CCCN1C(=O)C(=Cc2ccc(OC)cc2OC)SC1=S | 2.79%
22 | O=[N+]([O-])c1cnc(Nc2ccccc2O)c([N+](=O)[O-])c1 | 26.1%
23 | O=S(=O)(Nc1ccc(F)c(F)c1F)c1ccc(Cl)cc1F | 79.2% (active)
24 | COc1ccc(C23CC4CC(CC(C(=O)O)(C4)C2)C3)c(F)c1 | 21.2%

Row | SMILES | inhibition
25 | CN(C)C(=O)CSc1nnc(-c2ccc(Br)cc2)o1 | 78.2% (active)
26 | Cc1cn2nc(Sc3ccc4c(c3)OCCCO4)sc2n1 | 33.4%
27 | OCCn1c(CSc2nc3ccccc3o2)nc2ccc(Cl)cc21 | -42.1%
28 | COc1cc(CNc2ccc3nc(C)sc3c2)ccc1OC(F)F | 78.4% (active)
29 | Nc1ccc(-n2cccc2C(=O)O)cc1 | 93.6% (active)
30 | N#CC(C#N)=NNc1ccccc1 | -41.6%
31 | c1csc(-c2noc(CN3CCCN(c4nc5ccccc5s4)CC3)n2)c1 | 91.6% (active)
32 | Cc1ccc(NC(=O)c2cc3c(C(F)(F)F)cc(=O)[nH]c3o2)c(Cl)c1 | 101% (active)
33 | CC1Cc2ccccc2N1Cc1cccc(C(N)=O)c1 (stereo unspecified) | 25.1%
34 | COCCn1c(SC(C)C)nc2ccc(Br)cc2c1=O | -18.7%
35 | CC(=O)c1cccc(CN2CCC(C(=O)Nc3cccc(-c4cccc(F)c4)c3)CC2)c1 | 69% (active)
36 | Cc1ccc(OCCCn2cnc3ccccc32)cc1 | 36%
37 | COc1ccccc1-c1c(C)nn2c(NC(C)c3ccccc3)cc(C)nc12 (stereo unspecified) | 5.58%
38 | CCCCN=C1NN=C(C23CC4CC(CC(C4)C2)C3)C(C)S1 (stereo unspecified) | 82.7% (active)
39 | Nc1c(C(=O)CCC(=O)O)oc2ccc(Cl)cc12 | 20.1%
40 | O=S(=O)(NC1CCCc2ccccc21)c1ccc(Br)cc1 (stereo unspecified) | 10.2%
41 | CC1Cc2cc(S(N)(=O)=O)ccc2N1CCCc1ccccc1 (stereo unspecified) | -10.1%
42 | Cc1noc(CNC(C)(C)Cc2ccc(Br)cc2)n1 | -9.14%
43 | O=c1ccc2ccc(O)cc2o1 | 74% (active)
44 | Cc1cc(Oc2ccc(C(=O)O)cn2)ccc1C(C)C | 59.3% (active)
45 | O=C(Nc1nc(CN2CCCCC2)cs1)c1cc(F)cc(F)c1 | -30.9%
46 | O=C(Cn1ncc(Cl)c(Cl)c1=O)c1ccc2c(c1)CCC2 | 82.8% (active)
47 | Cc1ccccc1-c1nnn(Cc2cc(=O)n3c(C)cccc3n2)n1 | 32.9%
48 | Clc1ccc(-c2nc(NCCN3CCOCC3)c3ccc(Cl)cc3n2)cc1 | 47.7%

Row | SMILES | inhibition
49 | CCc1cc(=O)[nH]c(-n2nc(C)cc2NC(=O)c2ccc(Br)o2)n1 | 101% (active)
50 | O=c1[nH]c2cc(Cl)c(Br)cc2o1 | 81.6% (active)
51 | COCCCn1c(-c2ccccc2)nc2oc3cc(OC)ccc3c(=O)c2c1=O | -18.5%
52 | Fc1ccc(SCCc2ccncc2)cc1 | 57.7% (active)
53 | CCC(=O)Nc1sc2c(c1-c1nc3ccccc3s1)CCN(C(C)C)C2 | 100% (active)
54 | CCc1c(C)nc(-n2nc(C)cc2NC(=O)c2ccccc2C(F)(F)F)[nH]c1=O | 101% (active)
55 | CCCCCCn1c(N2CCN(Cc3ccc(Cl)c(Cl)c3)CC2)nc2c1c(=O)[nH]c(=O)n2C | 9.32%
56 | Fc1ccc(Cn2nnc3c(SCc4ccccc4)ncnc32)cc1 | 93.4% (active)
57 | O=C(Cc1cc(-c2cc3ccccc3o2)on1)N1CCCCC1 | 22.8%
58 | COc1cc(C)ccc1OCCCOc1ccc([N+](=O)[O-])cc1 | 41.8%
59 | C/C(=C\c1cc(Cl)ccc1O)CN1CCN(c2ncc(F)cn2)CC1 | 37.7%
60 | Cc1ccc(-n2ccnc(NCC(C)c3ccccc3)c2=O)cc1C (stereo unspecified) | 68.9% (active)
61 | NC(COCc1ccccc1)c1csc(Nc2cc(Oc3ccccc3)ncn2)n1 (stereo unspecified) | 76.8% (active)
62 | O=C1CSC2=NCN(c3ccc(Cl)c(Cl)c3)CN12 | 71.9% (active)
63 | CCNC(=S)NN=C(C)c1cccs1 | 101% (active)
64 | COc1ccc(N2C(=O)C3N=NN(Cc4ccccc4)C3C2=O)cc1Cl (stereo unspecified) | 20.8%
65 | COc1ccc(Nc2c([N+](=O)[O-])ccc3c2=NC2(CCCCC2)N=3)cc1 | 47.2%
66 | Cc1ccc(-c2nnc(SCC(=O)NC3CC3)o2)cc1 | -24.4%
67 | O=C(Nc1ncnc2c1CCC2)c1nc2ccccc2s1 | 93.3% (active)
68 | O=c1cnc2ccccc2n1CCOc1ccc(Br)cc1 | 22.6%
69 | CC[C@@H](C(=O)[C@@H](C)[C@@H](O)[C@H](C)[C@@H]1O[C@@H]([C@@H](CC)C(=O)O)CC[C@@H]1C)[C@H]1OC2(C=C[C@@H](O)[C@]3(CC[C@@](C)([C@H]4CC[C@](O)(CC)[C@H](C)O4)O3)O2)[C@H](C)C[C@@H]1C (stereo partly specified) | 100% (active)
70 | C=CCN(Cc1ccccc1)C(=O)c1cnn2c1[nH]c(=O)c1ccccc12 | 79.8% (active)
71 | CCC1=NOC(c2nc3sc(C(C)(C)C)cc3c(=O)[nH]2)C1 (stereo unspecified) | 25.8%
72 | COc1ccc(N2CCN(C(=O)CCl)CC2)cc1 | 77.2% (active)

Row | SMILES | inhibition
73 | Cc1ccc(C(=O)N2CCC(c3ccc(F)cc3)CC2)s1 | 33.5%
74 | Cn1cc(-c2nn(-c3ccccc3)cc2C=NNC(N)=S)c2ccccc21 | 16.3%
75 | CN(CCNC(=O)C1(C)CC1(Cl)Cl)C1CC1 (stereo unspecified) | -9.78%
76 | O=C(c1c(-c2ccc(Br)cc2)c2ccccc2[nH]c1=O)C(F)(F)F | 18.7%
77 | CCCCc1ccc(NC(=O)CNc2ccccc2C(C)=O)cc1 | 90.7% (active)
78 | CN1CCN(S(=O)(=O)c2ccc(SCCOc3ccccc3Cl)nc2)CC1 | 90% (active)
79 | Cc1cccc(OC(C)C(=O)Nc2nc(C(C)C)cs2)c1 (stereo unspecified) | 29.5%
80 | O=c1[nH]c(=S)[nH]c(O)c1N=Nc1ccc(F)cc1 | 104% (active)
81 | CN(Cc1ccc(Br)cc1)C(=O)Nc1ccc(F)c(F)c1F | 44.5%
82 | O=C(NCCc1ccco1)c1ccc(C2SCCS2)cc1 | 77.9% (active)
83 | Cc1nnc(N2C(=O)C(=O)C(=C(O)c3ccc(OC(C)C)cc3)C2c2ccc([N+](=O)[O-])cc2)s1 (stereo unspecified) | 35.4%
84 | CCCN(CC1CC1)c1oc(-c2ccc(F)cc2)nc1C#N | 12.7%
85 | CCC(=O)Nc1cc(-c2cccs2)nn1-c1nc(C)cc(=O)[nH]1 | 99.9% (active)
86 | Nc1ccccc1Sc1c[nH]c2ccccc12 | 46.1%
87 | CN=c1scc(-c2ccco2)n1N=Cc1sccc1C | 42.1%
88 | NC1=NC(c2cccc(Cl)c2)n2c(nc3ccccc32)N1 (stereo unspecified) | 56.7% (active)
89 | O=C(NCc1ccoc1)N1CCN(Cc2ccc(Cl)s2)CC1 | 2.21%
90 | N#Cc1c(Cl)nsc1NC1CCSc2c(F)cccc21 (stereo unspecified) | 11.2%
91 | O=C(NCC1CC1)c1cc(-c2ccc(Br)cc2)n[nH]1 | 2.7%
92 | CN(C)S(=O)(=O)n1cc(/C=C/c2nc(N)nc(-c3ccccc3O)n2)c2ccccc21 | 13.7%
93 | NC(=S)N=Nc1ccc(NN=C(N)N)cc1 | 101% (active)
94 | CN(C)c1ccc(C=NNC2=Nc3cccc4cccc2c34)cc1 | 18.6%
95 | COc1cc(CNCCO)cc(Cl)c1OCc1ccc(Cl)cc1Cl | 83% (active)
96 | COc1ccc(-c2nc(Nc3ccc(Cl)nc3)sc2C)cc1 | 25.9%
